FBPA coupling cs: inhibits coupling enzyme system, counter-screen for aldolase hits | coupling enzyme system counterscreen, AmpLite Red fluorescence | hit rate 0.67% among 290,000 | activity change, negative = inhibition, % at 58.2 µM, hits read low; in the data active means activity change below about -30%
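Counterscreen lacking aldolase: glyceraldehyde-3-phosphate coupling-enzyme reagent preincubated 10 min at RT with compound (at 57.5 uM final), then substrate/coupling system with AmpLite Red added; fluorescence read at 525/598 nm after 20 min RT.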
Tau fluor counter: counter-screen for tau fibril formation inhibitors. tau K18 P301L Alexa594 fluorescence, heparin fibrillization. Potency, µM (doses to about 57.7 µM), inactives show top-dose activity change, negative = decrease. hit rate 0.93% among 280,000. AID 1463; further: potency means the concentration at half of the fitted maximal effect; nearly all actives have a fitted effect of over 55% in size
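Human K18 P301L tau (15 uM unlabeled plus 0.24 uM Alexa 594-labeled, final) in 100 mM sodium acetate pH 7 was mixed with compound and 20 uM heparin and incubated 6 hr at 37 C.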
G9a block: G9a (human) methyltransferase inhibition; Potency, µM (top dose mostly 102 µM), inactives show top-dose activity, negative = inhibition, most hits filed as inhibitors; Q96KQ7; hit rate 8.8% among 350,000; G9a H3K9 monomethylation, AlphaScreen, 2 h; AID 504332; further: potency means the concentration at half of the fitted maximal effect; nearly all actives have a fitted effect of over 75% in size
Target sequence (Q96KQ7 913-1193 limits assumed): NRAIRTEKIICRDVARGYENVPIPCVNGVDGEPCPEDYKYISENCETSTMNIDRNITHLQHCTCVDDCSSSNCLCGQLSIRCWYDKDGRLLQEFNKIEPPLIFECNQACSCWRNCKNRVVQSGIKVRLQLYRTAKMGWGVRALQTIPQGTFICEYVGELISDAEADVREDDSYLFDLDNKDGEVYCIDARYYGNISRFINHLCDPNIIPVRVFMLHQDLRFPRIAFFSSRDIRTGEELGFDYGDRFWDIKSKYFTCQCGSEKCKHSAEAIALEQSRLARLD
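Quantitative HTS format: methyltransferase activity on a biotin-tagged H3K9 peptide is measured by AlphaScreen, using a rabbit anti-monomethyl-H3K9 antibody with streptavidin donor and anti-IgG acceptor beads. Final levels are 20 nM enzyme, 500 nM peptide, 20 uM SAM; 2 h RT.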
Tau fibril FP: inhibitors of human tau fibril formation. AID 1468. Potency, µM (top dose mostly 57.7 µM), without a hit: at the highest dose activity, negative = inhibition, usual class: inhibitors. K18 P301L tau heparin fibrillization, Alexa594 FP, 6 h. hit rate 0.39% among 280,000; further: potency means the concentration at half of the fitted maximal effect; nearly all actives have a fitted effect of over 55% in size
Target sequence (P10636 561-689 P618L limits assumed): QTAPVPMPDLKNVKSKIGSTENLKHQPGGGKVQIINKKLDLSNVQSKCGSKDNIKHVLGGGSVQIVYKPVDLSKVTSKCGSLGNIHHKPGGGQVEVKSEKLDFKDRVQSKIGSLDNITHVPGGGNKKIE
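Compound effects on tau fibrillization are measured by Alexa 594 fluorescence polarization (ex 555, em 632 nm). K18 P301L tau is used at 15 uM with 0.24 uM labeled tracer, and 20 uM heparin induces aggregation over 6 hr at 37 C.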
Sfp inh: Sfp phosphopantetheinyl transferase inhibition | Q9F4F7 | Biochemical Sfp PPTase activity, qHTS | Potency, µM, for the others: largest response in the series, negative = inhibition, usual class: inhibitors | hit rate 3.5% among 310,000;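 further: the enzyme is Sfp with the accession as filed and its product quenches rhodamine fluorescence; potency means the concentration at half of the fitted maximal effect; 0% = enzyme reaction without inhibitor and -100% = no enzyme wells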
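Buffer: 50 mM Hepes-Na pH 7.6, 10 mM MgCl2, 0.01% Nonidet P-40, 0.01% BSA. Enzyme 15 nM, pre-exposed to compound 15 min; substrates then added and fluorescence change tracked over 30 min.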
Tau ThT inhib: tau fibrillization inhibition (ThT binding). P10636. Potency, µM (titrated, usually from 57.4 µM), without a hit: at the top dose activity, negative = inhibition, most hits filed as inhibitors. hit rate 2.1% among 270,000. recombinant tau K18 P301L, heparin-induced fibrillization, ThT fluorescence; further: potency means the concentration at half of the fitted maximal effect; nearly all actives have a fitted effect of over 55% in size
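ThT emission at 510 nm, taken 1 hr after adding 30 uM dye, quantifies aggregates formed when 20 uM heparin acts on human tau K18 P301L for 6 hr at 37 C.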
Starred values were filed as active, the others as inactive; ? = inconclusive; . = no result given; ! = repeats disagree; [ ] = remark or other dose. A selection: hits, their analogues and other compounds. The true share with any hit is near 11%. Unless noted, the call rests on the fitted dose curve; in most records, active means well fitted curve in the direction sought with a large enough effect; inconclusive means small, poorly fitted or top-dose-only effect, or another doubt; inactive means no such curve, though single readings can be large; an effect the other way counts as inactive or inconclusive. Unless noted, on the % scale 0 is the no-effect control and ±100 the full control effect.

SMILES | FBPA coupling cs | Tau fluor counter | G9a block | Tau fibril FP | Sfp inh | Tau ThT inhib
CCc1nnc(NC(=O)CSc2ccc(-c3ccco3)nn2)s1 | -6 | -15% | 22µM* | -8% | 28µM* | ?
COc1ccc(-n2c(/C=C3\C(=O)Nc4ccccc43)nc3ccccc3c2=O)cc1 | 3 | -9% | -3% | 5% | 10% | -23%
O=c1[nH]c(=S)n(-c2ccc(F)cc2)c(O)c1/C=N/N1CCOCC1 | -3 | -8% | 45µM* | 5% | 4% | -12%
C[C@]12CCC(=O)C=C1CCC1C2CC[C@@]2(C)C1CC[C@@]2(O)CC#N (some centres not stated) | 2 | -3% | -8%[59 µM] | -1% | 23% | -7%
CC1CCCC(C)N1C(=O)CSc1nnc(NC(=O)c2cccs2)s1 (configuration not stated) | 9 | -3% | 50µM* | 2% | 8% | 0%
CN1CCc2nc3sc(C#N)c(N)c3c(-c3cccs3)c2C1 | -1 | ? | ? | ? | 50µM* | 28µM*
C=C(CC1(C(C)NP(=O)(c2ccccc2)c2ccccc2)CC1)c1ccccc1 (configuration not stated) | -1 | -13% | . | 11% | -10% | ?
Clc1ccc(OCC#CCN2CCCC2)cc1 | 0 | -2% | 7.9µM* | -1% | -20% | -8%
CC1CCN(CC(=O)c2cccc(C(F)(F)F)c2)CC1 | 0 | . | 8.9µM* | . | ? | .
COc1ccc(-n2c(O)c(/C=C3\C=Nc4ccc(Br)cc43)c(=O)[nH]c2=O)c(OC)c1 | -1 | . | 32µM* | . | -21% | .
O=c1[nH]c(O)c(Cc2ccc3c(c2)OCO3)c(=O)[nH]1 | 2 | ? | 3% | 15% | 7% | .
COc1ccc(OCCOc2cccc(C=C3C(=O)NC(=O)NC3=O)c2)cc1 | 4 | . | ? | . | -86% | .
O=CN1CCCCC1C1CC[C@H]2CCCCN2C1 (some centres not stated) | 1 | 1% | . | 2% | -15% | 1%
COc1ccccc1N1CCN(Cc2ccc(Cl)cc2Cl)CC1 | 0 | -27% | 22µM* | 3% | ? | ?
CCOc1ccc(CN2CCN(C(=O)Cc3ccccc3)CC2)cc1 | -1 | . | 7.1µM* | . | -9% | .
COc1cc2c3cc1Oc1c(OC)c(OC)cc4c1[C@@H](Cc1ccc(OC(=O)c5ccc([N+](=O)[O-])cc5)c(c1)Oc1ccc(cc1)C[C@@H]3N(C)CC2)N(C)CC4 | -6 | . | . | . | ? | .
C=CCc1cc(C=C2C(=O)NC(=O)NC2=O)cc(OC)c1OCc1ccc(C(=O)O)cc1 | 12 | -15% | 32µM* | ? | 56µM* | ?
CC(=O)Nc1ccc(CC(=O)N2CCN(Cc3ccccc3)CC2)cc1 | 3 | . | -2% | . | 2% | .
CC(=O)[C@H]1CC[C@H]2C3CC[C@H]4C[C@](C)(O)CC[C@]4(C)C3CC[C@]12C (some centres not stated) | -2 | . | . | . | 2% | .
Cc1cc(N2CCCCC2)nc2ccc(NC(=O)CCC(=O)N3CCN(c4cccc(Cl)c4)CC3)cc12 | . | ? | -45%[59 µM] | 10% | . | ?
CC(C)c1ccc(C2NCc3ccccc3-n3cccc32)cc1 (configuration not stated) | -1 | . | 45µM* | . | -9% | .
CCc1ccc(Nc2nc3c(S(=O)(=O)c4ccc(C)cc4)nnn3c3ccsc23)cc1 | . | -29% | 2%[59 µM] | ? | . | 11%
C=CCN1C(=O)NC(=O)/C(=C/c2ccc(N(C)C)c(Br)c2)C1=O | -6 | -26% | 16µM* | ? | 50µM* | ?
CN1CCc2nc(N)c(C#N)c(-c3ccccc3)c2C1 | -2 | -14% | -18%[59 µM] | -5% | -8% | ?
O=C(Cc1ccccc1)N1CCN(Cc2ccccn2)CC1 | -3 | 3% | 4.5µM* | 7% | 56µM* | 3%
SMILES | FBPA coupling cs | Tau fluor counter | G9a block | Tau fibril FP | Sfp inh | Tau ThT inhib
CNC(=O)Oc1ccc2c(c1)[C@@]1(C)CCN(C)C1N2C (some centres not stated) | -36*! | -8% | 3%[2.33 µM] | -3% | ? | -7%
CN1CCc2cc3c(cc2[C@@H]1O)OCO3 | 2 | . | 11%[21.5 µM] | . | 14% | .
O=c1c2ccc(Cl)cc2[nH]c(=S)n1-c1cccnc1 | -1 | 0% | 20µM* | 4% | -2% | -3%
CN1/C(=C\C=C2C(=O)NC(=S)NC2=O)C(C)(C)c2ccccc21 | -4 | ? | ? | ? | -11% | 20%
CCCC(C)C1(CC)C(=O)NC(=S)NC1=O (configuration not stated) | 2 | -4% | 26%[59 µM] | 1% | 1% | -5%
O=c1[nH]c(=S)n(-c2ccccc2F)c(O)c1C=Nc1ccc(N2CCOCC2)cc1 | -1 | -21% | -8%[59 µM] | -9% | 1% | ?
COc1cc(/C=C2\C(=O)NC(=O)N(c3ccc(C)cc3)C2=O)cc(OC)c1O | -29 | -17% | 20µM* | -17% | 35µM* | ?
O=C(CSc1nc(-c2cccs2)nc2cc(=O)[nH]n12)Nc1ccc(F)cc1 | . | -5% | 26%[59 µM] | -3% | . | ?
O=C(NCCCN1CCCC1)c1ccc2c(c1)N(Cc1cccc(Cl)c1)C(=O)c1ccccc1S2=O (configuration not stated) | -2 | . | 40µM* | . | -7% | .
CCOc1ccc(N2C(=O)NC(=O)/C(=C\c3ccccc3[N+](=O)[O-])C2=O)cc1 | 8 | -16% | 32µM* | -7% | 45µM* | ?
C=CCN1C(=O)NC(=O)/C(=C/c2cccn2C)C1=O | -1 | -29% | 50µM* | -4% | -28% | ?
CSCCC(=O)Nc1cc(S(=O)(=O)N2CCOCC2)ccc1N1CCN(C)CC1 | 0 | 1% | ? | 2% | 20% | 3%
C=CCn1c(O)c(C(C)=NCCc2ccccc2)c(=O)[nH]c1=O | 5 | 2% | -14% | -1% | -3% | -3%
CCCCCCCCCCCC[N+](C)(C)CCOc1ccccc1 | . | . | 2%[59 µM] | . | 50µM* | .
